The text below walks through data of PubChem BioAssay (NCI).

About 83,000 compounds went through this panel and 20% of them were active in at least one assay; those are over-represented in the sample as a whole.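 The test compound was applied at a single concentration to cells in 96-well plates for 48 hours, and percent growth was recorded.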 A number with no mark means an inactive call. Calls of active or inactive are those of the source. How the source made its calls: active means growth percent below 10; inactive means the rest.

Test systems include NCI-H23 lung; NCI-H226 lung; HOP-62 NSCLC; NCI-H460 lung; HOP-92 NSCLC; NCI-H522 lung; A549/ATCC NSCLC; 786-0 renal; COLO 205 colon; DU-145 prostate; K-562 leukemia; MALME-3M melanoma; MDA-MB-231 breast; RXF 393 renal; SF-268 CNS; SF-295 CNS; SF-539 CNS; UACC-257 melanoma; M14 melanoma.
What all share (assay): NCI-60 one-dose screen, 48 h (100 = growth as untreated, 0 = no growth, -100 = all killed)
Holding throughout (settings): 10 µM

With `COc1ccc(N=Nc2cc(OC)c(OC)c(OC)c2)cc1`, the growth in the experiment with NCI-H23 lung was 77.3%; with NCI-H226 lung, 92.4%; in the experiment with HOP-62 NSCLC, 66.9%; with NCI-H460 lung it was 87.5%; with HOP-92 NSCLC it was 79.4%; in the experiment on NCI-H522 lung, 57%. Moreover, the growth in the experiment on A549/ATCC NSCLC is 73%; in the experiment on 786-0 renal, 98.2%; in the experiment on COLO 205 colon, 87.2%; in the experiment on DU-145 prostate, 97.3%; with K-562 leukemia, 69.4%; in the experiment with MALME-3M melanoma, 77.9%. Also, the growth in the experiment on MDA-MB-231 breast was 89.4%; with RXF 393 renal, 86%; in the experiment on SF-268 CNS, 91.3%; with SF-295 CNS, 83.6%; in the experiment on SF-539 CNS it was 82.6%; with UACC-257 melanoma, 84.9%. For the same compound, the growth in the experiment on M14 melanoma is 74.3%.
Take `COc1ccc(/C=C2/SC(=S)NC2=O)c(OC)c1OC`: the growth in the experiment with NCI-H23 lung is 73.9%; in the experiment with NCI-H226 lung, 81.6%; in the experiment on HOP-62 NSCLC it was 69.2%; in the experiment with NCI-H460 lung, 90.3%; in the experiment with HOP-92 NSCLC it was 36.8%; with NCI-H522 lung, 73.3%. Also, the growth in the experiment on A549/ATCC NSCLC is 79.5%; with 786-0 renal, 87.9%; with COLO 205 colon, 105%; with DU-145 prostate, 97.9%; with K-562 leukemia, 84%; with MALME-3M melanoma it was 65.7%. Also, the growth with MDA-MB-231 breast is 62.7%; in the experiment on RXF 393 renal it was 81.5%; with SF-268 CNS it was 80.5%; in the experiment on SF-295 CNS it was 76.5%; in the experiment with SF-539 CNS, 83.2%; in the experiment with UACC-257 melanoma, 88.9%. In the experiment with M14 melanoma, the growth is 87.4%.
Turning to `COc1ccc(-c2cc(-c3ccccc3)nc(SCCCCCCC(=O)NO)n2)cc1`, the growth in the experiment with NCI-H23 lung is 50.9%; in the experiment with NCI-H226 lung, 72.3%; in the experiment on HOP-62 NSCLC it was 57.2%; with NCI-H460 lung it was 36%; in the experiment with HOP-92 NSCLC, 49.3%; with NCI-H522 lung, 18.8%. Moreover, the growth is 50.1% in the experiment with A549/ATCC NSCLC; 79.8% with 786-0 renal; 44.8% in the experiment on COLO 205 colon; 60% in the experiment on DU-145 prostate; 26.7% in the experiment on K-562 leukemia; 20.3% with MALME-3M melanoma. Also, the growth in the experiment with MDA-MB-231 breast was 68.9%; with RXF 393 renal, 22.1%; in the experiment on SF-268 CNS it was 97.4%; in the experiment on SF-295 CNS, 67.4%; in the experiment on SF-539 CNS, 73.2%; in the experiment with UACC-257 melanoma, 49.5%. The growth in the experiment with M14 melanoma was 48.2%.
With `C(=N\Nc1ncnc2sc3c(c12)CCNC3)/c1cccc2ccccc12`, the growth was 98.9% in the experiment on NCI-H23 lung; 97.1% with NCI-H226 lung; 79.9% with HOP-62 NSCLC; 62.8% with NCI-H460 lung; 93.4% in the experiment with HOP-92 NSCLC; 97% with NCI-H522 lung. Moreover, the growth is 67.6% with A549/ATCC NSCLC; 59.5% with 786-0 renal; 63.5% in the experiment on COLO 205 colon; 100% in the experiment with DU-145 prostate; 2.84% (active) with K-562 leukemia; 92.6% in the experiment with MALME-3M melanoma. The growth is 66% in the experiment on MDA-MB-231 breast; 85% with RXF 393 renal; 97.5% with SF-268 CNS; 104% in the experiment with SF-295 CNS; 85.8% in the experiment with SF-539 CNS; 104% with UACC-257 melanoma. The growth with M14 melanoma is 95%.
Consider `CCOC(=O)C1C(C(=O)OCC)C2C(=O)C3C(C(=O)OCC)C(C(=O)OCC)C3C(=O)C12` (configuration not stated), for which the growth was 98.9% in the experiment on NCI-H23 lung; 100% in the experiment on NCI-H226 lung; 96.2% in the experiment with HOP-62 NSCLC; 103% in the experiment on NCI-H460 lung; 104% with HOP-92 NSCLC; 104% in the experiment on NCI-H522 lung. The growth was 100% in the experiment with A549/ATCC NSCLC; 103% in the experiment with 786-0 renal; 120% in the experiment on COLO 205 colon; 110% in the experiment on DU-145 prostate; 94.2% with K-562 leukemia; 106% in the experiment on MALME-3M melanoma. Moreover, the growth in the experiment on MDA-MB-231 breast is 110%; in the experiment on RXF 393 renal it was 112%; in the experiment on SF-268 CNS it was 101%; in the experiment on SF-295 CNS it was 101%; with SF-539 CNS, 105%; in the experiment on UACC-257 melanoma, 108%. Also, the growth with M14 melanoma was 110%.
Consider `Cc1ccc(S(=O)(=O)N/N=C2\CCCc3ccccc32)cc1`, for which the growth was 87.1% with NCI-H23 lung; 90.9% in the experiment on NCI-H226 lung; 108% in the experiment on HOP-62 NSCLC; 96.7% in the experiment on NCI-H460 lung; 99.5% in the experiment with HOP-92 NSCLC; 103% in the experiment with NCI-H522 lung. Also, the growth in the experiment with A549/ATCC NSCLC was 101%; in the experiment on 786-0 renal, 116%; in the experiment on COLO 205 colon, 115%; in the experiment on DU-145 prostate, 114%; with K-562 leukemia, 97.2%; in the experiment on MALME-3M melanoma, 105%. Further, the growth with MDA-MB-231 breast was 108%; in the experiment with RXF 393 renal, 103%; with SF-268 CNS, 102%; with SF-295 CNS, 104%; with SF-539 CNS, 108%; in the experiment with UACC-257 melanoma, 93.8%. In addition, the growth with M14 melanoma is 118%.
Consider `O=C(O)c1cn(C2CC2)c2cc(N3CCN(C(=O)c4cc(-c5ccc(Cl)cc5)nc5ccccc45)CC3)c(F)cc2c1=O`, for which the growth with NCI-H23 lung was 82.2%; in the experiment on NCI-H226 lung, 92.3%; with HOP-62 NSCLC, 82.1%; with NCI-H460 lung it was 96.1%; with HOP-92 NSCLC, 90.1%; with NCI-H522 lung, 86.4%. For the same compound, the growth with A549/ATCC NSCLC is 94.4%; with 786-0 renal it was 88.3%; with COLO 205 colon, 110%; in the experiment with DU-145 prostate it was 105%; in the experiment with K-562 leukemia it was 83.7%; with MALME-3M melanoma, 107%. Further, the growth is 76.3% with MDA-MB-231 breast; 73.6% in the experiment on RXF 393 renal; 89% in the experiment with SF-268 CNS; 91.3% in the experiment with SF-295 CNS; 93.8% with SF-539 CNS; 107% with UACC-257 melanoma. Moreover, in the experiment on M14 melanoma, the growth was 84.4%.
For the compound `COc1ccc(/C=C2\CCCC3=C2NC(N)=NC3c2ccc(OC)c(OC)c2)cc1OC` (configuration not stated), the growth in the experiment on NCI-H23 lung is 49.3%; in the experiment with NCI-H226 lung, 34.1%; with HOP-62 NSCLC it was 57%; in the experiment with NCI-H460 lung, 64.6%; in the experiment on HOP-92 NSCLC, 75%; with NCI-H522 lung, 16.7%. The growth in the experiment on A549/ATCC NSCLC was 58.8%; in the experiment with 786-0 renal it was 94.3%; in the experiment on COLO 205 colon it was 46%; with DU-145 prostate, 76.7%; with K-562 leukemia, 56%; with MALME-3M melanoma, 52.5%. Further, the growth with MDA-MB-231 breast was 74%; in the experiment with RXF 393 renal, 20.9%; in the experiment on SF-268 CNS it was 63.8%; in the experiment with SF-295 CNS it was 70.7%; in the experiment on SF-539 CNS it was 85.2%; in the experiment with UACC-257 melanoma, 46.2%. Also, in the experiment on M14 melanoma, the growth is 57.3%.
